Experiment in all cases: PBM; 200 nM protein, PBS
Common to all, as to details: dsDNA, one strand shown

The target in assay [1] is NKX2-5 (Homo sapiens, UniProt P52952 125-210, R139K).
Assay [2] deals with T1, NKX2-4 (Homo sapiens, UniProt Q9H2Z4 175-261, P217L).
T1 sequence: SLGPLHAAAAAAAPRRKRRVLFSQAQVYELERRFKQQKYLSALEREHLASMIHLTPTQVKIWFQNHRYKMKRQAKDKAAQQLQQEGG

The target of assay [3] is T2, NKX2-4 (Homo sapiens, UniProt Q9H2Z4 175-261, T231S).
T2 sequence: T1 sequence with L43P, T57S

Assay [4] concerns the target T3, NKX2-4 (Homo sapiens, UniProt Q9H2Z4 175-261).
T3 sequence: T1 sequence with L43P

The target in assay [5] is T4, NKX2-6 (Homo sapiens, UniProt A6NCS4 118-204, R150C).
T4 sequence: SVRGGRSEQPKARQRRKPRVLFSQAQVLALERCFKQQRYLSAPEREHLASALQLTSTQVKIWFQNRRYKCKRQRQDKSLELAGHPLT

Assay [6] has as its target T5, NKX2-6 (Homo sapiens, UniProt A6NCS4 118-204).
T5 sequence: T4 sequence with C33R

In assay [7] the target is T6, NKX2-4 (Homo sapiens, UniProt Q9H2Z4 175-261, R246Q).
T6 sequence: T1 sequence with L43P, R72Q

Assay [8] has as its target T7, NKX2-6 (Homo sapiens, UniProt A6NCS4 118-204, F151L).
T7 sequence: T4 sequence with C33R, F34L

For assay [9], the target named is NKX2-5 (Homo sapiens, UniProt P52952 125-210).
In assay [10] the target is NKX3-2 (Homo sapiens, UniProt P78367 192-278, P234S).
The target of assay [11] is NKX3-2 (Homo sapiens, UniProt P78367 192-278).

Changes are numbered by the printed parent chain.

For six sequences, binding signal results are on record in article PMC11006913.

Chain of NKX2-5 (Homo sapiens, UniProt P52952 125-210, R139K) (P52952 125-210 R139K): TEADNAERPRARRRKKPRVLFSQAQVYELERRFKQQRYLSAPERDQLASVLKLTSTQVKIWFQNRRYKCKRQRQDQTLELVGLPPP
Chain of NKX3-2 (Homo sapiens, UniProt P78367 192-278) (P78367 192-278): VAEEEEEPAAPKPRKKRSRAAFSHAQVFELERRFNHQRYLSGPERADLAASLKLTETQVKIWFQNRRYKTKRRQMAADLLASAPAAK
Chain of NKX3-2 (Homo sapiens, UniProt P78367 192-278, P234S) (P78367 192-278 P234S): as the sequence (P78367 192-278) above, with P43S counted along it
Chain of NKX2-5 (Homo sapiens, UniProt P52952 125-210) (P52952 125-210): as the sequence (P52952 125-210 R139K) above, with K15R counted along it

With CTCAAGTA, the binding signal with NKX2-5 [1] was 12.7 upbm affinity estimate (log intensity, higher = more binding, comparable within an allelic series); with NKX2-4 [2], 12.7 upbm affinity estimate (log intensity, higher = more binding, comparable within an allelic series); with NKX2-4 [3], 13.1 upbm affinity estimate (log intensity, higher = more binding, comparable within an allelic series); in the assay with NKX2-4 [4], 12.6 upbm affinity estimate (log intensity, higher = more binding, comparable within an allelic series); in the assay with NKX2-6 [5], 11.8 upbm affinity estimate (log intensity, higher = more binding, comparable within an allelic series); with NKX2-6 [6], 13.6 upbm affinity estimate (log intensity, higher = more binding, comparable within an allelic series). The binding signal in the assay with NKX2-4 [7] was 13.3 upbm affinity estimate (log intensity, higher = more binding, comparable within an allelic series); in the assay with NKX2-6 [8] it was 10.8 upbm affinity estimate (log intensity, higher = more binding, comparable within an allelic series); with NKX2-5 [9] it was 12.6 upbm affinity estimate (log intensity, higher = more binding, comparable within an allelic series).
In the case of AAGTACTT, the binding signal in the assay with NKX2-5 [1] is 13.2 upbm affinity estimate (log intensity, higher = more binding, comparable within an allelic series); in the assay with NKX2-4 [2] it was 12.9 upbm affinity estimate (log intensity, higher = more binding, comparable within an allelic series); with NKX2-4 [3], 13.3 upbm affinity estimate (log intensity, higher = more binding, comparable within an allelic series); in the assay with NKX2-4 [4], 12.7 upbm affinity estimate (log intensity, higher = more binding, comparable within an allelic series); with NKX2-6 [5] it was 12.1 upbm affinity estimate (log intensity, higher = more binding, comparable within an allelic series); in the assay with NKX2-6 [6], 13.8 upbm affinity estimate (log intensity, higher = more binding, comparable within an allelic series). Besides, the binding signal in the assay with NKX2-4 [7] was 13.3 upbm affinity estimate (log intensity, higher = more binding, comparable within an allelic series); in the assay with NKX2-6 [8] it was 11.5 upbm affinity estimate (log intensity, higher = more binding, comparable within an allelic series); with NKX3-2 [10], 12.6 upbm affinity estimate (log intensity, higher = more binding, comparable within an allelic series); with NKX2-5 [9], 13 upbm affinity estimate (log intensity, higher = more binding, comparable within an allelic series); with NKX3-2 [11] it was 12.7 upbm affinity estimate (log intensity, higher = more binding, comparable within an allelic series).
As to CACTTAAG, the binding signal with NKX2-5 [1] was 13.2 upbm affinity estimate (log intensity, higher = more binding, comparable within an allelic series); with NKX2-4 [2], 12.7 upbm affinity estimate (log intensity, higher = more binding, comparable within an allelic series); with NKX2-4 [3] it was 13 upbm affinity estimate (log intensity, higher = more binding, comparable within an allelic series); in the assay with NKX2-4 [4], 12.5 upbm affinity estimate (log intensity, higher = more binding, comparable within an allelic series); in the assay with NKX2-6 [5], 12.2 upbm affinity estimate (log intensity, higher = more binding, comparable within an allelic series); with NKX2-6 [6] it was 14 upbm affinity estimate (log intensity, higher = more binding, comparable within an allelic series). In addition, the binding signal with NKX2-4 [7] is 13.2 upbm affinity estimate (log intensity, higher = more binding, comparable within an allelic series); in the assay with NKX2-6 [8], 11.5 upbm affinity estimate (log intensity, higher = more binding, comparable within an allelic series); with NKX3-2 [10], 13 upbm affinity estimate (log intensity, higher = more binding, comparable within an allelic series); in the assay with NKX2-5 [9], 13.1 upbm affinity estimate (log intensity, higher = more binding, comparable within an allelic series); in the assay with NKX3-2 [11], 13.1 upbm affinity estimate (log intensity, higher = more binding, comparable within an allelic series).
Consider GGTACTTA, for which the binding signal in the assay with NKX2-5 [1] is 13.1 upbm affinity estimate (log intensity, higher = more binding, comparable within an allelic series); in the assay with NKX2-4 [2], 12.6 upbm affinity estimate (log intensity, higher = more binding, comparable within an allelic series); in the assay with NKX2-4 [3], 13 upbm affinity estimate (log intensity, higher = more binding, comparable within an allelic series); with NKX2-4 [4], 12.5 upbm affinity estimate (log intensity, higher = more binding, comparable within an allelic series); with NKX2-6 [5], 12 upbm affinity estimate (log intensity, higher = more binding, comparable within an allelic series); with NKX2-6 [6], 13.8 upbm affinity estimate (log intensity, higher = more binding, comparable within an allelic series). The binding signal with NKX2-4 [7] was 13.1 upbm affinity estimate (log intensity, higher = more binding, comparable within an allelic series); in the assay with NKX2-6 [8] it was 11 upbm affinity estimate (log intensity, higher = more binding, comparable within an allelic series); with NKX3-2 [10], 12.8 upbm affinity estimate (log intensity, higher = more binding, comparable within an allelic series); with NKX2-5 [9], 12.9 upbm affinity estimate (log intensity, higher = more binding, comparable within an allelic series); with NKX3-2 [11], 12.8 upbm affinity estimate (log intensity, higher = more binding, comparable within an allelic series).
For the sequence CCACTTAA, the binding signal with NKX2-5 [1] is 13.4 upbm affinity estimate (log intensity, higher = more binding, comparable within an allelic series); with NKX2-4 [2] it was 12.8 upbm affinity estimate (log intensity, higher = more binding, comparable within an allelic series); with NKX2-4 [3], 13.2 upbm affinity estimate (log intensity, higher = more binding, comparable within an allelic series); with NKX2-4 [4], 12.7 upbm affinity estimate (log intensity, higher = more binding, comparable within an allelic series); with NKX2-6 [5], 12.3 upbm affinity estimate (log intensity, higher = more binding, comparable within an allelic series); in the assay with NKX2-6 [6], 14.1 upbm affinity estimate (log intensity, higher = more binding, comparable within an allelic series). In addition, the binding signal with NKX2-4 [7] was 13.3 upbm affinity estimate (log intensity, higher = more binding, comparable within an allelic series); with NKX2-6 [8], 11.5 upbm affinity estimate (log intensity, higher = more binding, comparable within an allelic series); with NKX3-2 [10], 13.2 upbm affinity estimate (log intensity, higher = more binding, comparable within an allelic series); with NKX2-5 [9] it was 13.2 upbm affinity estimate (log intensity, higher = more binding, comparable within an allelic series); in the assay with NKX3-2 [11], 13.3 upbm affinity estimate (log intensity, higher = more binding, comparable within an allelic series).
In the case of AACACTTA, the binding signal was 12.7 upbm affinity estimate (log intensity, higher = more binding, comparable within an allelic series) with NKX2-5 [1]; 12.5 upbm affinity estimate (log intensity, higher = more binding, comparable within an allelic series) with NKX2-4 [2]; 12.8 upbm affinity estimate (log intensity, higher = more binding, comparable within an allelic series) with NKX2-4 [3]; 12.4 upbm affinity estimate (log intensity, higher = more binding, comparable within an allelic series) in the assay with NKX2-4 [4]; 11.8 upbm affinity estimate (log intensity, higher = more binding, comparable within an allelic series) with NKX2-6 [5]; 13.6 upbm affinity estimate (log intensity, higher = more binding, comparable within an allelic series) in the assay with NKX2-6 [6]. Also, the binding signal with NKX2-4 [7] is 12.9 upbm affinity estimate (log intensity, higher = more binding, comparable within an allelic series); in the assay with NKX2-6 [8] it was 11.3 upbm affinity estimate (log intensity, higher = more binding, comparable within an allelic series); with NKX3-2 [10] it was 12.7 upbm affinity estimate (log intensity, higher = more binding, comparable within an allelic series); with NKX2-5 [9] it was 12.6 upbm affinity estimate (log intensity, higher = more binding, comparable within an allelic series); in the assay with NKX3-2 [11], 12.7 upbm affinity estimate (log intensity, higher = more binding, comparable within an allelic series).
